# Source: the supplement of paper PMC3616981
# ± gives the standard deviation of the averaged measurements.
# Key:
# [1] = compound: CC(C)c1cccc(C(C)C)c1N1C(=O)c2ccc(O)cc2C1=O; assay: reporter fold induction vs vehicle; higher = higher reporter activity
# Summary of the method: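 Multiplexed cellular biosensor reporter system with cis response-element and trans nuclear-receptor transcription factor reporter constructs (48 cis, 25 trans) and homogeneous detection, tested in ToxCast Phase II at 8 concentrations (0.091–200 µM). Reporter activity is given as fold induction relative to vehicle control. Replicates were averaged where present.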
# [2] = compound: CC(C)c1cccc(C(C)C)c1N1C(=O)c2ccc(O)cc2C1=O; assay: BioMAP readout fold decrease vs vehicle (vehicle/treated); higher = stronger decrease of the readout vs vehicle (values <1 mean increase)
# Method: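 BioSeek BioMAP human primary cell (co-)culture systems (3C, 4H, LPS, SAg, BE3C, CASM3C, hDFCGF, KF3CT) treated with 5HPP-33 at 1.48, 4.44, 13.3 and 40 µM. Read-outs are protein levels by ELISA, proliferation and SRB total protein. Duplicate rows per assay are averaged as replicates. Tested in ToxCast Phase II for this study; exposure time not stated.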
# 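Throughout, for BioMAP readout fold decrease vs vehicle (vehicle/treated): Co-cultures of keratinocytes, bronchial epithelial and smooth muscle cells, fibroblasts, HUVECs and PBMCs under stimuli like LPS, TNF-α, IFN-γ, IL-1β, TGF-β or EGF, SRB reflecting cytotoxicity.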
target,measurement,setting,value
EGR_CIS,reporter fold induction,[1]; 0.091 µM,1.05
same,reporter fold induction,[1]; 0.274 µM,0.979
same,reporter fold induction,[1]; 0.823 µM,0.95
same,reporter fold induction,[1]; 2.469 µM,0.927
same,reporter fold induction,[1]; 7.407 µM,1.1
same,reporter fold induction,[1]; 22.22 µM,1.2
same,reporter fold induction,[1]; 66.67 µM,1.64
same,reporter fold induction,[1]; 200 µM,2.7
Myc_CIS,reporter fold induction,[1]; 0.091 µM,1.01
same,reporter fold induction,[1]; 0.274 µM,1.03
same,reporter fold induction,[1]; 0.823 µM,0.99
same,reporter fold induction,[1]; 2.469 µM,0.982
same,reporter fold induction,[1]; 7.407 µM,1.09
same,reporter fold induction,[1]; 22.22 µM,1.04
same,reporter fold induction,[1]; 66.67 µM,1.05
same,reporter fold induction,[1]; 200 µM,2.33
LXRb_TRANS,reporter fold induction,[1]; 0.091 µM,1.17
same,reporter fold induction,[1]; 0.274 µM,1.09
same,reporter fold induction,[1]; 0.823 µM,1
same,reporter fold induction,[1]; 2.469 µM,1.16
same,reporter fold induction,[1]; 7.407 µM,0.89
same,reporter fold induction,[1]; 22.22 µM,0.837
same,reporter fold induction,[1]; 66.67 µM,1.13
same,reporter fold induction,[1]; 200 µM,1.11
NF_kB_CIS,reporter fold induction,[1]; 0.091 µM,1.08
same,reporter fold induction,[1]; 0.274 µM,0.96
same,reporter fold induction,[1]; 0.823 µM,0.971
same,reporter fold induction,[1]; 2.469 µM,0.979
same,reporter fold induction,[1]; 7.407 µM,0.968
same,reporter fold induction,[1]; 22.22 µM,1.08
same,reporter fold induction,[1]; 66.67 µM,1.39
same,reporter fold induction,[1]; 200 µM,1.06
BE3C_MIG,BioMAP readout fold decrease,[2]; 1.48 µM,0.992 ± 0.016
same,BioMAP readout fold decrease,[2]; 4.44 µM,1 ± 0.021
same,BioMAP readout fold decrease,[2]; 13.3 µM,1.036 ± 0.0018
same,BioMAP readout fold decrease,[2]; 40 µM,1.36 ± 0.19
3C_uPAR,BioMAP readout fold decrease,[2]; 1.48 µM,1.13 ± 0.03
same,BioMAP readout fold decrease,[2]; 4.44 µM,1.15 ± 0.053
same,BioMAP readout fold decrease,[2]; 13.3 µM,1.43 ± 0.1
same,BioMAP readout fold decrease,[2]; 40 µM,2.6 ± 0.15
LPS_TissueFactor,BioMAP readout fold decrease,[2]; 1.48 µM,0.905 ± 0.021
same,BioMAP readout fold decrease,[2]; 4.44 µM,0.9505 ± 0.0063
same,BioMAP readout fold decrease,[2]; 13.3 µM,1.04 ± 0.02
same,BioMAP readout fold decrease,[2]; 40 µM,1.21 ± 0.024
SAg_SRB,BioMAP readout fold decrease,[2]; 1.48 µM,0.9638 ± 0.0049
same,BioMAP readout fold decrease,[2]; 4.44 µM,1.1 ± 0.021
same,BioMAP readout fold decrease,[2]; 13.3 µM,1.299 ± 0.011
same,BioMAP readout fold decrease,[2]; 40 µM,1.9 ± 0.097
KF3CT_uPA,BioMAP readout fold decrease,[2]; 1.48 µM,1.016 ± 0.0099
same,BioMAP readout fold decrease,[2]; 4.44 µM,1.015 ± 0.01
same,BioMAP readout fold decrease,[2]; 13.3 µM,0.969 ± 0.012
same,BioMAP readout fold decrease,[2]; 40 µM,2.15 ± 0.47
3C_hLADR,BioMAP readout fold decrease,[2]; 1.48 µM,1.04 ± 0.038
same,BioMAP readout fold decrease,[2]; 4.44 µM,1.55 ± 0.048
same,BioMAP readout fold decrease,[2]; 13.3 µM,4.27 ± 0.47
same,BioMAP readout fold decrease,[2]; 40 µM,7.36 ± 0.11
BE3C_uPAR,BioMAP readout fold decrease,[2]; 1.48 µM,1.02 ± 0.013
same,BioMAP readout fold decrease,[2]; 4.44 µM,1.0603 ± 0.00083
same,BioMAP readout fold decrease,[2]; 13.3 µM,1.1 ± 0.012
same,BioMAP readout fold decrease,[2]; 40 µM,1.26 ± 0.022
CASM3C_SAA,BioMAP readout fold decrease,[2]; 1.48 µM,1.02 ± 0.09
same,BioMAP readout fold decrease,[2]; 4.44 µM,1.12 ± 0.018
same,BioMAP readout fold decrease,[2]; 13.3 µM,1.094 ± 0.0048
same,BioMAP readout fold decrease,[2]; 40 µM,1.72 ± 0.1
hDFCGF_PAI1,BioMAP readout fold decrease,[2]; 1.48 µM,1.12 ± 0.14
same,BioMAP readout fold decrease,[2]; 4.44 µM,1.08 ± 0.056
same,BioMAP readout fold decrease,[2]; 13.3 µM,1.43 ± 0.031
same,BioMAP readout fold decrease,[2]; 40 µM,3.53 ± 0.21
CASM3C_Proliferation,BioMAP readout fold decrease,[2]; 1.48 µM,1.11 ± 0.024
same,BioMAP readout fold decrease,[2]; 4.44 µM,1.58 ± 0.054
same,BioMAP readout fold decrease,[2]; 13.3 µM,1.2 ± 0.23
same,BioMAP readout fold decrease,[2]; 40 µM,2.76 ± 0.16
SAg_CD69,BioMAP readout fold decrease,[2]; 1.48 µM,1.13 ± 0.076
same,BioMAP readout fold decrease,[2]; 4.44 µM,1.24 ± 0.035
same,BioMAP readout fold decrease,[2]; 13.3 µM,1.52 ± 0.077
same,BioMAP readout fold decrease,[2]; 40 µM,3.2 ± 0.15
SAg_Eselectin,BioMAP readout fold decrease,[2]; 1.48 µM,1.14 ± 0.027
same,BioMAP readout fold decrease,[2]; 4.44 µM,1.02 ± 0.041
same,BioMAP readout fold decrease,[2]; 13.3 µM,1.14 ± 0.087
same,BioMAP readout fold decrease,[2]; 40 µM,3.92 ± 0.27
KF3CT_TIMP2,BioMAP readout fold decrease,[2]; 1.48 µM,1 ± 0.025
same,BioMAP readout fold decrease,[2]; 4.44 µM,0.978 ± 0.038
same,BioMAP readout fold decrease,[2]; 13.3 µM,1.08 ± 0.075
same,BioMAP readout fold decrease,[2]; 40 µM,2.5 ± 0.22
KF3CT_TGFb1,BioMAP readout fold decrease,[2]; 1.48 µM,1.03 ± 0.011
same,BioMAP readout fold decrease,[2]; 4.44 µM,1.044 ± 0.0031
same,BioMAP readout fold decrease,[2]; 13.3 µM,1.11 ± 0.021
same,BioMAP readout fold decrease,[2]; 40 µM,2.33 ± 0.15
BE3C_SRB,BioMAP readout fold decrease,[2]; 1.48 µM,0.9933 ± 0.0058
same,BioMAP readout fold decrease,[2]; 4.44 µM,0.9934 ± 0.0085
same,BioMAP readout fold decrease,[2]; 13.3 µM,1.0272 ± 0.001
same,BioMAP readout fold decrease,[2]; 40 µM,1.1579 ± 0.0011
KF3CT_ICAM1,BioMAP readout fold decrease,[2]; 1.48 µM,0.999 ± 0.092
same,BioMAP readout fold decrease,[2]; 4.44 µM,1.03 ± 0.037
same,BioMAP readout fold decrease,[2]; 13.3 µM,0.9245 ± 0.0078
same,BioMAP readout fold decrease,[2]; 40 µM,1.08 ± 0.062
BE3C_uPA,BioMAP readout fold decrease,[2]; 1.48 µM,1.07 ± 0.019
same,BioMAP readout fold decrease,[2]; 4.44 µM,1.017 ± 0.0048
same,BioMAP readout fold decrease,[2]; 13.3 µM,1.027 ± 0.0098
same,BioMAP readout fold decrease,[2]; 40 µM,1.15 ± 0.042
SAg_CD38,BioMAP readout fold decrease,[2]; 1.48 µM,1.01 ± 0.025
same,BioMAP readout fold decrease,[2]; 4.44 µM,1.34 ± 0.061
same,BioMAP readout fold decrease,[2]; 13.3 µM,2.26 ± 0.16
same,BioMAP readout fold decrease,[2]; 40 µM,5.07 ± 0.81
KF3CT_IL1a,BioMAP readout fold decrease,[2]; 1.48 µM,0.969 ± 0.029
same,BioMAP readout fold decrease,[2]; 4.44 µM,0.992 ± 0.045
same,BioMAP readout fold decrease,[2]; 13.3 µM,0.987 ± 0.034
same,BioMAP readout fold decrease,[2]; 40 µM,2.08 ± 0.17
hDFCGF_VCAM1,BioMAP readout fold decrease,[2]; 1.48 µM,1.18 ± 0.2
same,BioMAP readout fold decrease,[2]; 4.44 µM,1.32 ± 0.063
same,BioMAP readout fold decrease,[2]; 13.3 µM,2.03 ± 0.15
same,BioMAP readout fold decrease,[2]; 40 µM,4.4 ± 0.3
CASM3C_MIG,BioMAP readout fold decrease,[2]; 1.48 µM,0.9799 ± 0.0029
same,BioMAP readout fold decrease,[2]; 4.44 µM,0.9517 ± 0.009
same,BioMAP readout fold decrease,[2]; 13.3 µM,0.96395 ± 0.0005
same,BioMAP readout fold decrease,[2]; 40 µM,1.03 ± 0.015
CASM3C_VCAM1,BioMAP readout fold decrease,[2]; 1.48 µM,1.05 ± 0.029
same,BioMAP readout fold decrease,[2]; 4.44 µM,1.0767 ± 0.00049
same,BioMAP readout fold decrease,[2]; 13.3 µM,1.19 ± 0.023
same,BioMAP readout fold decrease,[2]; 40 µM,1.55 ± 0.021
CASM3C_HLADR,BioMAP readout fold decrease,[2]; 1.48 µM,0.895 ± 0.021
same,BioMAP readout fold decrease,[2]; 4.44 µM,0.797 ± 0.061
same,BioMAP readout fold decrease,[2]; 13.3 µM,1.41 ± 0.07
same,BioMAP readout fold decrease,[2]; 40 µM,2.61 ± 0.45
LPS_VCAM1,BioMAP readout fold decrease,[2]; 1.48 µM,1.14 ± 0.055
same,BioMAP readout fold decrease,[2]; 4.44 µM,1.55 ± 0.14
same,BioMAP readout fold decrease,[2]; 13.3 µM,2.13 ± 0.16
same,BioMAP readout fold decrease,[2]; 40 µM,3.55 ± 0.13
4H_VEGFRII,BioMAP readout fold decrease,[2]; 1.48 µM,1.07 ± 0.028
same,BioMAP readout fold decrease,[2]; 4.44 µM,1.03 ± 0.021
same,BioMAP readout fold decrease,[2]; 13.3 µM,1.2 ± 0.076
same,BioMAP readout fold decrease,[2]; 40 µM,1.45 ± 0.069
CASM3C_MCP1,BioMAP readout fold decrease,[2]; 1.48 µM,1.07 ± 0.045
same,BioMAP readout fold decrease,[2]; 4.44 µM,1.137 ± 0.0029
same,BioMAP readout fold decrease,[2]; 13.3 µM,1 ± 0.016
same,BioMAP readout fold decrease,[2]; 40 µM,0.9734 ± 0.002
LPS_SRB,BioMAP readout fold decrease,[2]; 1.48 µM,0.935 ± 0.012
same,BioMAP readout fold decrease,[2]; 4.44 µM,1.032 ± 0.0086
same,BioMAP readout fold decrease,[2]; 13.3 µM,1.277 ± 0.0063
same,BioMAP readout fold decrease,[2]; 40 µM,1.87 ± 0.066
hDFCGF_MMP1,BioMAP readout fold decrease,[2]; 1.48 µM,0.956 ± 0.05
same,BioMAP readout fold decrease,[2]; 4.44 µM,0.93304 ± 0.00091
same,BioMAP readout fold decrease,[2]; 13.3 µM,0.85 ± 0.0086
same,BioMAP readout fold decrease,[2]; 40 µM,1.09 ± 0.13
SAg_MIG,BioMAP readout fold decrease,[2]; 1.48 µM,1.05 ± 0.017
same,BioMAP readout fold decrease,[2]; 4.44 µM,1.04 ± 0.012
same,BioMAP readout fold decrease,[2]; 13.3 µM,1.07 ± 0.034
same,BioMAP readout fold decrease,[2]; 40 µM,7.73 ± 1.1
KF3CT_IP10,BioMAP readout fold decrease,[2]; 1.48 µM,0.9935 ± 0.0028
same,BioMAP readout fold decrease,[2]; 4.44 µM,1.06 ± 0.035
same,BioMAP readout fold decrease,[2]; 13.3 µM,1.39 ± 0.016
same,BioMAP readout fold decrease,[2]; 40 µM,7.16 ± 0.78
SAg_PBMCCytotoxicity,BioMAP readout fold decrease,[2]; 1.48 µM,0.998 ± 0.065
same,BioMAP readout fold decrease,[2]; 4.44 µM,1.01 ± 0.078
same,BioMAP readout fold decrease,[2]; 13.3 µM,0.879 ± 0.028
same,BioMAP readout fold decrease,[2]; 40 µM,0.894 ± 0.028
